Data taken from PubChem BioAssay.
Active and inactive are the calls of the source.

How the values were obtained:
[1] = tested on: Human papillomavirus type 1a protein E7 (residues 44-93); test: HPV1a E7 fragment binders on microarrays, primary screen, biochemical, small-molecule microarray, residues 44-93, 635 nm fluorescence (AID 1108); details: small-molecule microarray binding, fluorescence 635 nm; higher = more signal;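 further: E7 fragment applied at 1 µg/mL in TBST for 1 h at 4 C; score combines spot fluorescence with its signal to noise ratio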
[2] = modulators of HCV replicon luciferase signal, primary screen, HCV replication inhibitor project, Huh7 cells, luciferase reporter (AID 1109); details: 48 h, higher = more signal;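 further: huh7 hepatoma cells harbouring a luciferase neomycin HCV replicon reporter; luciferase luminescence as measure of HCV replicon replication; test concentration not given here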
[3] = biological target: Left-right determination factor 2 (Homo sapiens) (UniProt O00292); test: LEFTY2 binders on small-molecule microarrays, primary screen, biochemical, small-molecule microarray, 635 nm fluorescence scan (AID 1110); details: LEFTY2 binding, higher = more signal
Left-right determination factor 2 (Homo sapiens), sequence (O00292 whole entry, looked up): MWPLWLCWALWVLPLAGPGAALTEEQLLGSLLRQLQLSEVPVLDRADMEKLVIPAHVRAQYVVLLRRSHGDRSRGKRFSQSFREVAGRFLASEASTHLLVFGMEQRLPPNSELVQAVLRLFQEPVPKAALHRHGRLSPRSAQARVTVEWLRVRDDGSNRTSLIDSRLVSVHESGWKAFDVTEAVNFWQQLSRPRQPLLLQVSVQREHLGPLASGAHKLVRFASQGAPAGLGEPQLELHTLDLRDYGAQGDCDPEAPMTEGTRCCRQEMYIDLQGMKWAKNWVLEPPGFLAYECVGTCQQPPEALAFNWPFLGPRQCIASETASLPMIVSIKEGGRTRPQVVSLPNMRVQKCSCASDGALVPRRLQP

[4] = biological target: Calmodulin-1 (Homo sapiens) (UniProt P0DP23); test: CALM1 binders on microarrays, EGTA buffer, profiling panel, biochemical, small-molecule microarray, Cy5-labelled CALM1 (AID 1111); details: Cy5-CALM1 binding fluorescence, higher = more signal;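 further: labelled calmodulin applied in Tris saline Tween buffer holding calcium plus EGTA and DTT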
[5] = biological target: Calmodulin-1 (Homo sapiens) (UniProt P0DP23); test: calcium-bound CALM1 binders on microarrays, profiling panel, artefact control for SMM control-protein annotation, biochemical, small-molecule microarray, Cy5-labelled CALM1, plus calcium (AID 1112); details: Cy5-CALM1 binding fluorescence, higher = more signal;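 further: score merges spot fluorescence with signal to noise from triplicate slides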
[6] = small-molecule microarray binders of probe aWnt5a, primary screen, biochemical, biotinylated probe, 635/667 nm fluorescence (AID 1113); details: higher = more signal;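 further: score merges 667 nm fluorescence intensity with signal-to-noise per printed feature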
[7] = small-molecule microarray binders of probe aShh, primary screen, biochemical, biotinylated probe, 635/667 nm fluorescence (AID 1114); details: higher = more signal;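 further: probe is biotin-labelled aShh protein from a stem cell growth factor screen; measures binding of labelled protein to compounds printed on the slide; score merges feature fluorescence at 667 nm with signal-to-noise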
[8] = small-molecule microarray binders of probe aNog, primary screen, biochemical, biotinylated probe, 635/667 nm fluorescence (AID 1115); details: higher = more signal;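 further: probe is biotinylated aNog protein used at 0.15 µg/mL for 1 h at 4 C; z-score combines 667 nm fluorescence of each spot with its signal to noise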
[9] = biological target: Torsin-1A-interacting protein 1 (Homo sapiens) (UniProt Q5JTV8); test: LAP1 binders from COS7 cell lysate, primary screen, small-molecule microarray, 635/667 nm fluorescence (AID 1116); details: COS7-hLAP1 lysate binding, 635 nm fluorescence, higher = more signal
Torsin-1A-interacting protein 1 (Homo sapiens), sequence (Q5JTV8 whole entry, looked up): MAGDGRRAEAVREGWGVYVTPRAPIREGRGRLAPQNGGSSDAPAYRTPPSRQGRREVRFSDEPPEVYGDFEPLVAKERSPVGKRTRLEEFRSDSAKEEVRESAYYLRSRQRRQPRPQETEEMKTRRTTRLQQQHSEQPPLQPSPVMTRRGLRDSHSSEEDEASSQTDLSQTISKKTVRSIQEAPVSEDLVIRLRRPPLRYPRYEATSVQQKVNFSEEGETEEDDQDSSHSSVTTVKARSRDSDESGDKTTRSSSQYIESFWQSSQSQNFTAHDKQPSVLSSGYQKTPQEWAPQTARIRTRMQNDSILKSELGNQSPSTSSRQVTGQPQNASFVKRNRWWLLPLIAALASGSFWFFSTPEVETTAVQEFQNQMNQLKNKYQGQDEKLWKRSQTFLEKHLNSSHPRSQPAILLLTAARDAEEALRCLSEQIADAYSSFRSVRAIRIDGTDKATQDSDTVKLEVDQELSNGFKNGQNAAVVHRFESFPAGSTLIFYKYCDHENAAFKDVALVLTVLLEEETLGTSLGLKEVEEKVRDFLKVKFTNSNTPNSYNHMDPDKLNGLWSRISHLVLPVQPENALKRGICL

[10] = biological target: Alpha-bungarotoxin (Bungarus multicinctus) (UniProt P60615); test: alpha-bungarotoxin binders on microarray, profiling panel, artefact control for SMM control protein annotation, biochemical, small-molecule microarray, Alexa647 label, 635/667 nm fluorescence (AID 1117); details: alpha-BTX-A647 binding fluorescence, higher = more signal
Alpha-bungarotoxin (Bungarus multicinctus), sequence (P60615 whole entry, looked up): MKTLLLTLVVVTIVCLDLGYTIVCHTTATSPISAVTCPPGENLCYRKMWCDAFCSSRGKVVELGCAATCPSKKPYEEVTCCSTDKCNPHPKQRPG

[11] = biological target: Albumin (Bos taurus) (UniProt P02769); test: bovine serum albumin binders on microarray, profiling panel, artefact control for SMM control protein annotation, biochemical, small-molecule microarray, Alexa647 label, 635/667 nm fluorescence (AID 1118); details: BSA-A647 binding, fluorescence 635 nm, higher = more signal;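 further: score merges 667 nm emission intensity and signal-to-noise per printed compound spot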
Albumin (Bos taurus), sequence (P02769 whole entry, looked up): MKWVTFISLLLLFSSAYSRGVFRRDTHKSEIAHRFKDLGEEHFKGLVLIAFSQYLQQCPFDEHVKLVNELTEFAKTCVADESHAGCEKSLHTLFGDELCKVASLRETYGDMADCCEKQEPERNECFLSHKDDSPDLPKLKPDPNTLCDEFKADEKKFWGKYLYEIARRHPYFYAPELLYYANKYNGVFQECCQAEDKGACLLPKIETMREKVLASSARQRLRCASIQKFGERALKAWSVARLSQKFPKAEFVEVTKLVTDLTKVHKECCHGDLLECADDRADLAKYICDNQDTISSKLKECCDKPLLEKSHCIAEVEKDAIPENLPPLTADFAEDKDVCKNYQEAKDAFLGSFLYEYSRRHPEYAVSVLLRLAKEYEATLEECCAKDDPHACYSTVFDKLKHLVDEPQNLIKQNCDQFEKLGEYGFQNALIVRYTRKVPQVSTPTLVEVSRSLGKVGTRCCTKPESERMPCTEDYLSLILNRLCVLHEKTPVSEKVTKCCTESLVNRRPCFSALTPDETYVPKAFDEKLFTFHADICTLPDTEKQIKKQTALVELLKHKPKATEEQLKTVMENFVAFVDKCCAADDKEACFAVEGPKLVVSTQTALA

[12] = small-molecule microarray binders of probe aXIP, primary screen, biochemical, NeuroSMM set, 635/667 nm fluorescence (AID 1119); details: higher = more signal, called active from +8 up or from −8 down;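 further: probe is the protein aXip251-270 applied at 1 µg/mL to compound-printed slides; binding of probe to printed compounds measured as 667 nm fluorescence plus signal to noise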
[13] = small-molecule binders of probe aNOTCH3, primary screen, biochemical, small-molecule microarray, 635/667 nm fluorescence (AID 1120); details: higher = more signal;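 further: probe is a biotin-tagged antibody raised against NOTCH3 rather than NOTCH3 protein; score merges spot fluorescence near 667 nm with spot signal to noise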
[14] = small-molecule binders of probe aNOTCH2, primary screen, biochemical, small-molecule microarray, 635/667 nm fluorescence (AID 1121); details: higher = more signal;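 further: score merges feature fluorescence read at 667 nm with its signal to noise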
[15] = biological target: Carbonic anhydrase 2 (Homo sapiens) (UniProt P00918); test: CAII small-molecule binders, profiling panel, biochemical, small-molecule microarray, Alexa647-labelled CAII (AID 1122); details: CAII-A647 binding fluorescence, higher = more signal
[16] = COS7 lysate on small-molecule microarray, probe aHis, 635 nm (AID 1123); details: COS7 cell lysate, fluorescence, higher = more signal;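 further: z-score combines 667nm fluorescence intensity with signal-to-noise per printed compound spot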
[17] = compound binding in COS7 lysate, probe aLAP1, primary screen, cell lysate, small-molecule microarray (AID 1124); details: probe aLAP1, fluorescence, higher = more signal;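 further: lysate comes from COS7 cells expressing LAP1 and is applied at 0.3 µg/mL; score merges spot fluorescence near 667 nm with signal-to-noise over triplicate slides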
[18] = tested on: Sam68 (KHDRBS1); test: Sam68 small-molecule binders, primary screen, biochemical, small-molecule microarray, 635 nm fluorescence (AID 1125); details: small-molecule microarray binding, higher = more signal;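 further: score merges 667 nm channel intensity with signal to noise over triplicate slides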
[19] = tested on: Chordin-like protein 2 (CHRDL2); test: CHRDL2 small-molecule binders, primary screen, biochemical, small-molecule microarray, 635 nm fluorescence (AID 1126); details: small-molecule microarray binding, fluorescence 635 nm; higher = more signal;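 further: printed compound slides probed with Chrdl2 protein at 4 µg/mL for 1 h at 4 C; score merges 667 nm emission intensity with signal to noise over three replicate slides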
[20] = biological target: Concanavalin-A (Canavalia ensiformis) (UniProt P02866); test: ConA small-molecule binders, primary screen, artefact control for SMM control protein annotation, biochemical, small-molecule microarray, Alexa647 label, 635 nm (AID 1127); details: ConA-A647 binding fluorescence, higher = more signal;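 further: z combines 667 nm emission intensity with signal-to-noise across three replicate slides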
Concanavalin-A (Canavalia ensiformis), sequence (P02866 whole entry, looked up): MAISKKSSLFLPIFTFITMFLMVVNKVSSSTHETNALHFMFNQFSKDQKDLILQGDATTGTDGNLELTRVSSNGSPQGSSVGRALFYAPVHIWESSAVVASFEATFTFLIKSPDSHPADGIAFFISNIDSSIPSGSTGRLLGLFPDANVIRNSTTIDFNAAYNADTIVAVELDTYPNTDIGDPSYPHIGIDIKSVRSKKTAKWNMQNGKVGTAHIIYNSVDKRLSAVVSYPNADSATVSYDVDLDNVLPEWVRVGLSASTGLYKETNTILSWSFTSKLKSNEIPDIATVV

| SMILES | composite z-score [1] | z-score [2] | composite z-score [3] | composite z-score [4] | composite z-score [5] | composite z-score [6] | composite z-score [7] | composite z-score [8] | composite z-score [9] | composite z-score [10] | composite z-score [11] | composite Z-score [12] | composite z-score [13] | composite z-score [14] | composite z-score [15] | composite z-score [16] | composite z-score [17] | composite z-score [18] | composite z-score [19] | composite z-score [20] |
| --- | --- | --- | --- | --- | --- | --- | --- | --- | --- | --- | --- | --- | --- | --- | --- | --- | --- | --- | --- | --- |
| Cc1ccc(S[C@]2(C(=O)NCC(F)(F)F)CC(=O)N(Cc3ccccc3C(F)(F)F)[C@@H]2c2ccc(CO)cc2)cc1 | -0.654 | 0.169 | -1.32 | -0.39 | 0.0313 | -0.199 | -0.253 | 0.526 | 0.0216 | -0.693 | -0.0912 | 0.0348 (inactive) | -0.233 | -0.0861 | 0.653 | 1.24 | 1.26 | -0.556 | -1.45 | -0.87 |
| Cc1ccc(S[C@]2(C(=O)NCCCN(C)C)CC(=O)N(Cc3ccccc3C(F)(F)F)[C@@H]2c2ccc(CO)cc2I)cc1 | 0.545 | -2.37 | -1.17 | -0.252 | 0.236 | 0.264 | -0.403 | 1.27 | 0.28 | -0.0365 | 0.374 | -0.755 (inactive) | -0.422 | 0.337 | 0.792 | 1.36 | 1.83 | 0.492 | -0.532 | 0.0055 |
| COc1ccc(C(O)C2C=CC3C(=O)N(c4ccccc4)C(=O)C3N2Nc2ccc(C#N)cc2)cc1OCc1ccccc1 (stereo not given) | 1.04 | -0.738 | -0.165 | 2.32 | 1.29 | 0.0497 | 0.171 | 0.1 | 2.54 | 1.16 | 1.06 | -0.502 (inactive) | 0.291 | 0.131 | 0.634 | 2.01 | 1.17 | 1.3 | -0.333 | 1.1 |
| O=C1C[C@]2(c3ccc([N+](=O)[O-])cc3)C(=O)N(C3CC3)c3cc(CO)ccc3[C@H]2N1C1CCCCC1 | 0.481 | 0.82 | 0.0985 | -0.301 | -0.931 | -0.178 | -0.0146 | -0.383 | -0.0456 | 0.637 | -0.806 | 0.127 (inactive) | -0.103 | -0.172 | -0.0953 | 0.792 | 0.835 | 0.0418 | -0.308 | 0.55 |
| C=C(C)[C@@H]1CC=C(C(O)C2C=CC3C(=O)N(c4ccccc4)C(=O)C3N2Nc2ccc([N+](=O)[O-])cc2)CC1 (stereo not given in full) | 1.46 | -0.315 | 1.26 | -0.0515 | 0.261 | -0.0222 | -0.0119 | 1.24 | -0.151 | 0.839 | 0.83 | 0.115 (inactive) | 0.0254 | 0.09 | 0.558 | 2.92 | 0.22 | 1.32 | 0.077 | 0.246 |
| COC(=O)[C@H](Cc1ccc(O)cc1)N[C@@H](/C=C/C1CC1)[C@H](O)Cc1ccccc1 | -0.367 | -1.06 | -0.0158 | -0.851 | -0.929 | -0.15 | -0.214 | -0.321 | 0.108 | -0.22 | -0.394 | -0.414 (inactive) | -0.127 | -0.172 | -0.231 | -0.635 | -0.125 | 0.0476 | 0.202 | -0.407 |
| O=C1C2C=CC(C(O)c3c(F)cccc3Cl)N(Nc3ccc([N+](=O)[O-])cc3)C2C(=O)N1c1ccccc1 (stereo not given) | 1.41 | 0.128 | 0.563 | 2.16 | 0.132 | -0.0222 | 0.23 | 0.803 | 1.6 | 0.676 | 0.589 | -0.0608 (inactive) | 0.465 | -0.037 | 0.804 | 2.83 | 1.43 | 1.3 | 0.268 | 1.11 |
| C=C(COC)C(=O)CC[C@@H](OC(C)=O)c1ccccc1OCCO | 0.0358 | -2.72 | 0.325 | -0.85 | -0.976 | -0.175 | -0.0626 | 0.493 | 1.28 | 0.0746 | -0.145 | -0.975 (inactive) | 0.183 | -0.15 | 0.675 | -0.762 | 0.583 | 0.789 | -0.0113 | -0.0386 |
| COC(=O)[C@@]1(Cc2ccc(F)cc2)[C@H]2c3cc(C(=O)N4CCCC4)n(CCc4ccccn4)c3C[C@H]2CN1C(=O)c1ccccc1 | 0.724 | -0.74 | -0.27 | 1.16 | 0.42 | 0.136 | 0.887 | 1.53 | 0.294 | 0.0045 | 0.634 | 0.191 (inactive) | 0.0488 | 0.186 | 0.852 | 2.13 | 0.233 | 0.0315 | -0.163 | 0.222 |
| CC(C)=CCCC(C)=CC(O)C1C=CC2C(=O)NC(=O)C2N1Nc1ccccn1 (stereo not given) | 1.13 | -0.156 | 1.45 | -0.188 | -1.15 | 0.176 | -0.153 | -0.0116 | 1 | 1.2 | 0.408 | 0.992 (inactive) | 0.254 | 0.0047 | 0.725 | 0.39 | 0.969 | 1.25 | 1.43 | 0.932 |
| O=C1NC(=O)C2C1C=CC(C(O)c1ccc(B(O)O)cc1)N2Nc1ccc(Cl)cc1Cl (stereo not given) | -0.181 | -0.693 | -0.401 | 0.524 | 0.0583 | -0.0721 | -0.181 | 0.682 | 0.392 | 0.869 | 0.0179 | 0.168 (inactive) | 0.0864 | 0.119 | 0.753 | 0.546 | -0.11 | -0.597 | 0.0005 | 0.423 |
| CCOC(=O)C[C@H]1[C@H](OC(=O)Cc2ccc3c(c2)OCO3)[C@@H](NC(=O)Cc2ccc(OC)cc2)c2cc(OCCCO)ccc2N1C(=O)Cc1ccc(OC)cc1 | 0.221 | -1.05 | -0.261 | 0.824 | 0.0314 | -0.147 | -0.14 | 0.118 | 0.664 | -0.105 | 0.635 | 0.472 (inactive) | -0.143 | -0.172 | 0.263 | 0.428 | 0.0995 | 0.323 | -0.0366 | -0.117 |
